Unmarked numbers belong to inactive results.

The first experiment deals with primary human airway basal cells (HBEC, luciferase-transduced). The experiment in a line: proliferation (luciferase bioluminescence) Z score relative to plate mean; higher = more proliferation / more cells, active = 1.96 or more. To be noted: donor: 1; 0.5 µM; library: ENZO Libraries; 4 days. As for the experimental part:
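Primary human bronchial epithelial (airway basal) cells from two donors, lentivirally transduced with pHIV-Luc-ZsGreen, were seeded at 2000 cells/well in 384-well plates in FAD medium with ENZO or Prestwick library compounds and cultured for 4 days. Luciferin was then added and bioluminescence was read as a measure of cell number. Relative light units were converted to Z scores against the plate, and the mean of triplicate wells is reported.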
For `CN(C)c1ccc(/C=C2/C(=O)Nc3ccccc32)cc1`, the proliferation is -0.0148.
In the case of `O=C1Nc2ccc([N+](=O)[O-])cc2C1=O` [5-Nitroisatin], the proliferation is 0.112.
On to `C[C@H](NC(=O)[C@@H]1CCCN1C(=O)[C@@H]1CCCN1C(=O)[C@@H](O)[C@H](N)Cc1ccccc1)C(N)=O` [Apstatin], for which the proliferation was -0.513.
Regarding `O=C(O)c1ccc2nc(-c3ccccc3)c(-c3ccccc3)nc2c1`, the proliferation is -0.199.
On to `CC(NC(=O)c1ccccc1/N=C/c1c(O)ccc2ccccc12)c1ccccc1` (stereo not given) [Sirtinol], for which the proliferation was -0.129.
In the case of `O=C(O[C@@H]1Cc2c(O)cc(O)cc2O[C@@H]1c1cc(O)c(O)c(O)c1)c1cc(O)c(O)c(O)c1` [Epigallocatechin gallate], the proliferation was 0.183.
As for `C=C1C(=O)O[C@@H](CCC)[C@@H]1C(=O)O` [Butyrolactone 3], the proliferation was -0.342.
On to `COCc1cc(O)c(O)c(O)c1-c1c(COC)cc(O)c(O)c1O`, for which the proliferation is -0.578.
Consider `CC1CNc2c(cccc2S(=O)(=O)N[C@@H](CCCNC(=N)N)C(=O)N2CC[C@@H](C)C[C@@H]2C(=O)O)C1` (stereo not given in full) [Argatroban], for which the proliferation was 0.0616.
As to `O=C(O)CCCc1ccccc1`, the proliferation is -0.468.
Take `Cn1cnc2nc(NCCO)nc(NCc3ccccc3)c21` [Iso-olomoucine]: the proliferation is 0.048.
With `N#C/C(=C\c1ccc(O)c(O)c1)C(N)=O`, the proliferation is -0.0866.
Still for that read-out and setting: then `CC(C)CCNC(=O)[C@H](CC(C)C)NC(=O)[C@H]1O[C@@H]1C(=O)O`, with -0.298.
Same read-out and setting: then `Nc1ccccc1NC(=O)CCCCCCC(=O)Nc1ccccc1`, with 0.133; and `CC(C)C[C@H](NC(=O)[C@@H](O)[C@H](N)Cc1ccccc1)C(=O)O`, with -0.66; and `CC1(C)C[C@@H]1C(=O)N/C(=C\CCCCSC[C@H](N)C(=O)O)C(=O)O` [Cilastatin], with -0.499.
As to `Cn1cnc2c(NCc3ccccc3)nc(NCCO)nc21` [Olomoucine], the proliferation is 0.166.
Regarding `O=c1c(-c2ccc(O)cc2)coc2cc(O)ccc12` [Daidzein], the proliferation is 0.207.
Still for that read-out and setting: as for `CC(C)C[C@H](NP(=O)(O)O[C@@H]1O[C@@H](C)[C@H](O)[C@@H](O)[C@H]1O)C(=O)N[C@@H](Cc1c[nH]c2ccccc12)C(=O)O` [Phosphoramidon], the figure is -0.109; as for `C=C(C)[C@@H](CC=C(C)C)C[C@@]12C[C@@H](CC=C(C)C)C(C)(C)[C@@](CC=C(C)C)(C(=O)C(C(=O)c3ccc(O)c(O)c3)=C1O)C2=O` [Garcinol], -0.468.

The experiment is the same for the next values; noted with them: donor: 1; 5 µM; library: ENZO Libraries; 4 days.
In the case of `CN(C)c1ccc(/C=C2/C(=O)Nc3ccccc32)cc1`, the proliferation is 1.43.
For `O=C1Nc2ccc([N+](=O)[O-])cc2C1=O` [5-Nitroisatin], the proliferation was -0.27.
Turning to `C[C@H](NC(=O)[C@@H]1CCCN1C(=O)[C@@H]1CCCN1C(=O)[C@@H](O)[C@H](N)Cc1ccccc1)C(N)=O` [Apstatin], the proliferation was -0.193.
With `O=C(O)c1ccc2nc(-c3ccccc3)c(-c3ccccc3)nc2c1`, the proliferation is -0.68.
Turning to `CC(NC(=O)c1ccccc1/N=C/c1c(O)ccc2ccccc12)c1ccccc1` (stereo not given) [Sirtinol], the proliferation is -0.361.
In the case of `O=C(O[C@@H]1Cc2c(O)cc(O)cc2O[C@@H]1c1cc(O)c(O)c(O)c1)c1cc(O)c(O)c(O)c1` [Epigallocatechin gallate], the proliferation was -0.177.
As for `C=C1C(=O)O[C@@H](CCC)[C@@H]1C(=O)O` [Butyrolactone 3], the proliferation is 0.149.
The same measure, in the same setting: then `COCc1cc(O)c(O)c(O)c1-c1c(COC)cc(O)c(O)c1O`, with -0.416.
With `CC1CNc2c(cccc2S(=O)(=O)N[C@@H](CCCNC(=N)N)C(=O)N2CC[C@@H](C)C[C@@H]2C(=O)O)C1` (stereo not given in full) [Argatroban], the proliferation was -0.0211.
For `O=C(O)CCCc1ccccc1`, the proliferation was -0.326.
The same measure, in the same setting: then `Cn1cnc2nc(NCCO)nc(NCc3ccccc3)c21` [Iso-olomoucine], with 0.096; and `N#C/C(=C\c1ccc(O)c(O)c1)C(N)=O`, with -0.0854; and `CC(C)CCNC(=O)[C@H](CC(C)C)NC(=O)[C@H]1O[C@@H]1C(=O)O`, with -0.117.
Still for that read-out and setting: then `Nc1ccccc1NC(=O)CCCCCCC(=O)Nc1ccccc1`, with 0.0632; and `CC(C)C[C@H](NC(=O)[C@@H](O)[C@H](N)Cc1ccccc1)C(=O)O`, with -0.519; and `CC1(C)C[C@@H]1C(=O)N/C(=C\CCCCSC[C@H](N)C(=O)O)C(=O)O` [Cilastatin], with -0.038.
For the compound `Cn1cnc2c(NCc3ccccc3)nc(NCCO)nc21` [Olomoucine], the proliferation was -0.244.
`O=c1c(-c2ccc(O)cc2)coc2cc(O)ccc12` [Daidzein]: the proliferation was 1.72.
Take `CC(C)C[C@H](NP(=O)(O)O[C@@H]1O[C@@H](C)[C@H](O)[C@@H](O)[C@H]1O)C(=O)N[C@@H](Cc1c[nH]c2ccccc12)C(=O)O` [Phosphoramidon]: the proliferation is 0.079.
On to `C=C(C)[C@@H](CC=C(C)C)C[C@@]12C[C@@H](CC=C(C)C)C(C)(C)[C@@](CC=C(C)C)(C(=O)C(C(=O)c3ccc(O)c(O)c3)=C1O)C2=O` [Garcinol], for which the proliferation was -0.215.
